Source: PubChem BioAssay (several laboratories)
Bead autofluor: flagged as autofluorescent in microsphere protease counterscreen; compound autofluorescence counterscreen, microsphere flow cytometry; stronger effect = higher value; fluorescence intensity (concentration not given with the values); actives 3.1% (n = 360,000); in the data active means fluorescence intensity above about 16000; inconclusive means no clear call, values can overlap the other calls
BJeLR lethal: BJeLR cell viability loss; BJeLR (HRASV12) viability, CellTiter-Glo ATP luminescence, 48 h; inhibition, % (no concentration beside the values); actives 0.17% (n = 300,000); AID 1554; in the data active means inhibition above about 50%; inconclusive means no clear call, values can overlap the other calls
BH1578 lux ind: inducers of Vibrio cholerae quorum light production without autoinducers; activation, % at 18.7 µM; V. cholerae BH1578 lux reporter, luminescence, 6 h; actives 0.16% (n = 350,000); in the data active means activation mostly above about 9.7%, no sharp cut-off; inconclusive means no clear call, values can overlap the other calls; inactive means mostly below about 3.7%
BoNT-A LC inh2: BoNT A light chain protease inhibition; multiplex microsphere protease substrate cleavage, flow cytometry; inhibition, % at 10 µM; actives 0.17% (n = 360,000); AID 588499; further: plate controls were buffer without enzyme for full effect and enzyme alone for no effect
BoNT F protease: BoNT F light chain protease inhibition; inhibition, % at 10 µM; AID 588497; actives 0.22% (n = 360,000); Multiplex microsphere protease cleavage assay, flow cytometry; in the data active means inhibition above about 35%, passing the limit was not always enough; inconclusive means no clear call, values can overlap the other calls; further: plate controls were buffer without enzyme for full effect and enzyme alone for no effect
Anthrax LF prot: blocks Bacillus anthracis lethal factor protease; P15917; multiplex microsphere protease cleavage assay, LF; inhibition, % at 10 µM; actives 0.12% (n = 360,000); further: plate controls were buffer without enzyme for full effect and enzyme alone for no effect
Target sequence (P15917 whole entry, looked up): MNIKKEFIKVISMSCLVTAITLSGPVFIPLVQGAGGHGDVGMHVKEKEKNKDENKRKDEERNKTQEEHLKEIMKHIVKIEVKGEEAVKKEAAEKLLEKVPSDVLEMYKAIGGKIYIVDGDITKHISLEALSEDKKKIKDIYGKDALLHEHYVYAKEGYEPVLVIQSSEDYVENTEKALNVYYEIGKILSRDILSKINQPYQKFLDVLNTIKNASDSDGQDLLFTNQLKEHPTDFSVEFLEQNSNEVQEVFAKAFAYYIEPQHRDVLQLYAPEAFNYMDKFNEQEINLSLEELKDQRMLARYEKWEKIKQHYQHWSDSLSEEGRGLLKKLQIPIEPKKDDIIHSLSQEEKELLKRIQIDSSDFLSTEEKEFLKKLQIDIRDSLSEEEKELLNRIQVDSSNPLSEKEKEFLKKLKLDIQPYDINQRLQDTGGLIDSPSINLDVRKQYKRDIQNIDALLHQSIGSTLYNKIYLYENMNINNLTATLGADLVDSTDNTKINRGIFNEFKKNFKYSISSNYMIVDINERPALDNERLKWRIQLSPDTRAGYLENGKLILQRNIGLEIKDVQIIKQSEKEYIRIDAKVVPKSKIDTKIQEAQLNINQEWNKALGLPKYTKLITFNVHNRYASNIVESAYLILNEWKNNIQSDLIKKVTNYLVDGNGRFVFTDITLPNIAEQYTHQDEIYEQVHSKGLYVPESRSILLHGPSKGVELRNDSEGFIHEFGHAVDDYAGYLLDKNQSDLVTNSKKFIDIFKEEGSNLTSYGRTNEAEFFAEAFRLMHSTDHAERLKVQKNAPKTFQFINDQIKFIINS
Numbers without * were called inactive; i = inactive; ? = inconclusive; / = no result shown. This is a sample that favours compounds with a hit; in the whole collection about 3.7% have one here. Unless noted, no stated cut-off is given here; in the data, active means inhibition above about 30%; inconclusive means no clear call, values can overlap the other calls; inactive means below that.

SMILES	Bead autofluor	BJeLR lethal	BH1578 lux ind	BoNT-A LC inh2	BoNT F protease	Anthrax LF prot
CCCNC(=O)c1cc(S(=O)(=O)N2CCc3ccccc32)ccc1F	16850*	-2.1	-1.0	-2.7	-3.6	-0.5
COc1cc(NC(=O)CN2C(=O)NC(CC(C)C)C2=O)cc(OC)c1OC (stereo not given)	3979	/	-0.3	0.1	-5.2	1.4
O=C(/C=C/c1ccccc1Cl)NCc1ccccc1	20859*	-11.5	-0.2	-0.1	-0.3	-0.5
CC(=O)N1CC=C2C(C#N)=C(N)C(C#N)(C#N)[C@H](c3ccoc3)[C@H]2C1	23512*	2.5	i	0.6	-1.4	-0.1
CCOC(=O)c1sc(-c2ccc(Br)cc2)cc1N	18598*	9.7	-1.8	3.8	1.7	-2.8
Cc1ccc(NC(=O)Cn2cccc2)c(C)c1	4255	-6.6	-1.6	-1.1	-5.9	-1.7
Cc1nc2ncnn2c(C)c1CCC(=O)N1CCCCC1	4106	1.0	-0.4	3.2	20.6	5.2
Cc1cc(N2CCN(C(=O)c3ccco3)CC2)n2nc(-c3cccc(Cl)c3)cc2n1	16545*	-7.1	-2.7	?	0.6	1.1
CCCN1C(=O)/C(=C/c2ccc(C)s2)SC1=Nc1ccc(OC)cc1	3101	8.9	i	-1.1	4.5	-1.0
CCCc1cc(C(N)=O)c(NC(=O)c2cc(C)on2)s1	16687*	-3.9	i	?	-2.1	-14.0
N#CC(=C1NC(=O)c2ccccc21)c1nc2ccccc2n1CCO	3454	/	i	-0.6	-2.1	1.8
CCN(C(C)=O)c1nc(CSc2nnc(NC(C)C)s2)cs1	19610*	5.0	i	?	2.1	0.1
O=C1N=c2ccccc2=C1c1sc(=S)n(NC(=O)c2cccc(O)c2)c1O	4228	3.8	i	2.5	0.7	-3.0
COc1ccc(C2c3c(ccc4ccccc34)Oc3ncn4nc(Cc5ccccc5)nc4c32)cc1OC (stereo not given)	2209	-10.2	-0.3	-0.1	1.8	0.2
Cn1cc(-c2nnnn2-c2ccc(Cl)cc2)c(C(F)(F)F)n1	23367*	3.5	i	0.7	1.1	-0.8
Cc1ccc(C)n1-c1nccc(-c2cccs2)n1	21459*	-1.5	1.4	3.6	4.2	-2.7
O=C(c1ccco1)n1nc(-c2ccccc2)nc1SCc1ccccc1	?	7.6	-0.8	0.0	3.9	-7.8
CC1CC(C)(C)NC(=S)N1CC(=O)NCc1ccc(Cl)cc1 (stereo not given)	2781	16.9	0.2	4.3	47.0*	0.4
CC(C)CNc1ncnc2c1ncn2[C@H]1CN(CCc2ccccc2)C[C@@H](CO)O1	3796	/	4.5	-0.4	4.8	6.0
O=C(Nc1ccc(Cl)cc1)OCc1cn(-c2ccccc2)nn1	4515	-5.3	-0.1	-1.9	-12.0	-3.4
CC(C)(C)n1nnnc1C(c1ccccc1)N1CCN(C(=O)c2ccco2)CC1 (stereo not given)	4532	/	/	-0.2	0.3	3.4
CN(C)c1ccc(CNC(=O)/C=C/[C@H]2O[C@@H](n3ccc(=O)[nH]c3=O)[C@H](O)[C@@H]2O)cc1	5365	/	/	-0.1	0.8	-4.3
CCN(CC)c1ccc2cc(-c3nnc(-c4ccncc4)o3)c(=O)oc2c1	24761*	/	-0.2	3.4	5.9	12.7
O=C(CS(=O)c1cccc(Cl)c1)Nc1ccccc1Cl (stereo not given)	22003*	-0.2	i	?	-1.5	-2.0
CC(=NNC(=S)SCc1ccccc1)c1ccccn1	3593	/	i	41.8*	83.1*	56.9*
SMILES	Bead autofluor	BJeLR lethal	BH1578 lux ind	BoNT-A LC inh2	BoNT F protease	Anthrax LF prot
Cc1cccc(NC(=O)Cn2cccc2)c1	20306*	-8.8	-0.2	-1.5	-1.9	-2.0
O=C(c1ccccc1)c1nc2c(n1O)CCCCC2	4574	2.9	-0.3	0.4	-2.8	-3.3
CC1CCN(c2cc(C#N)c(C#N)cc2[N+](=O)[O-])CC1	23005*	5.5	i	-1.1	-2.7	-0.4
O=[n+]1c2c(n([O-])c3ccccc31)CCCC2	16483*	-1.7	-0.4	0.3	2.2	-0.5
Cc1ccc(S(=O)(=O)NC(=O)C2(C)CCN2C(=O)c2ccccc2)nc1 (stereo not given)	3856	/	i	0.4	1.6	-0.1
COc1ccc(C(=O)N2CCC(C)(C(=O)NS(=O)(=O)C3CC3)C2)cc1 (stereo not given)	4063	/	-0.5	-0.2	-5.9	6.1
C=CCn1c(O)c(C(C)=NCc2ccco2)c(=O)[nH]c1=O	21930*	-2.1	i	-0.3	0.1	0.2
